# A selection: hits, their analogues and other compounds. The true share with any hit is near 9.4%.
# HPGD inh = blocks human HPGD enzyme activity; AID 894; 150,000 compounds, 4.3% hits; Potency, µM, inactives show at the top dose activity change, negative = inhibition, actives largely listed as inhibitors; P15428; purified HPGD, NADH fluorescence kinetic, PGE2 substrate; active = well fitted inhibition curve with a large enough effect, not every such curve was filed as active; inconclusive = small, poorly fitted or top-dose-only effect, or another doubt; inactive = no such curve, though single readings can be large or run the other way; also: potency is read from the fitted curve at half-maximal effect; % is scaled to controls: 0 for no effect and ±100 for the full control effect
# Target sequence (P15428 whole entry, looked up): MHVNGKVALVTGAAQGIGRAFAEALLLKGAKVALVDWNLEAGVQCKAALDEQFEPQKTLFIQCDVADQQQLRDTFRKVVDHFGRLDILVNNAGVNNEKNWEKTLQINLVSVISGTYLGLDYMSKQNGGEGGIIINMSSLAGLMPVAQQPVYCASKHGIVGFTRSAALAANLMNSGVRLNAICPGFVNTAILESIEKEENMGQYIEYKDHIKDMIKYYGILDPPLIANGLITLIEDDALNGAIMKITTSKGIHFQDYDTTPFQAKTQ
#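 NADH formation kinetics: reaction with 30 uM PGE2 and 1 mM NAD+ (final), 20 nM enzyme, Tris-HCl pH 8 with Tween 20, after 15 min compound preincubation at room temperature. Fluorescence change, last versus first of five reads.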
# IMPase cell inh = membrane-permeable compound that blocks inositol monophosphatase; CHO-M1 cells, IP1 accumulation, HTRF TR-FRET ratio; inhibition (IP1 accumulation), % at 46.1 µM; 120,000 tested, under 10 active; active = well fitted curve in the direction sought with a large enough effect in the signal ratio, not every such curve was filed as active; inconclusive = small, poorly fitted or top-dose-only effect, or a change in a side signal; inactive = no such curve, though single readings can be large or run the other way; the % refers to the signal ratio;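 also: cells stimulated with carbachol in lithium chloride buffer; plate controls were DMSO basal wells for no effect and reference inhibitor wells for full effect; higher means more IMPase inhibition seen as more IP1 and lower FRET ratio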
# Target sequence (P97697 whole entry, looked up): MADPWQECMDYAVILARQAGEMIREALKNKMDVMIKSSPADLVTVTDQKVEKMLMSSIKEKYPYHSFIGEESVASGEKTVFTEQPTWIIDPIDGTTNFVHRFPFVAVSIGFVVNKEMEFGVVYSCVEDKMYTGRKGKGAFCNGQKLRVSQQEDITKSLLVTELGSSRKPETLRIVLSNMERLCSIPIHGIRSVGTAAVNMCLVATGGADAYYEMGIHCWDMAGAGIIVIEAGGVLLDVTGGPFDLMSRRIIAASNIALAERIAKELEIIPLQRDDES
#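 CHO-M1 cells (CHO stably expressing M1 receptor), compound up to 46 uM final, stimulated with carbachol (50 uM as added) in buffer with 50mM LiCl, pH 7.4, 30 min at 37C. Cytosolic IP1 read by TR-FRET; AC50 from Hill fits.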
# HTT aggregate = inhibitors of mutant huntingtin aggregate formation in PC12 cells. PC12 HttQ103-GFP aggregates, Acumen cytometry, 40 h. Potency, µM (highest dose often 46.1 µM), for inactives: at the top dose activity change, negative = inhibition, hits mostly inhibitors. 220,000 compounds, 1.1% hits; also: potency is read from the fitted curve at half-maximal effect; % is scaled to controls: 0 for no effect and ±100 for the full control effect; nearly all actives have a fitted effect of over 60% in size
#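 Compounds (qHTS titration) were added to PC12 cells expressing an ecdysone-driven HTT exon 1 Q103–GFP fusion after induction with 100 nM tebufenozide. Aggregate formation was measured as GFP objects in cell lysates.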
# IMPase Li inh = IMPase inhibition in cells with lithium potentiation; CHO-M1 cells, IP1 TR-FRET (IP-One), carbachol + lithium; 210,000 compounds, 0.35% hits; AID 1457; Potency, µM (top dose mostly 59.4 µM), for the others: at the top dose activity, negative = IMPase inhibition, actives largely listed as inhibitors;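 also: IP1 builds up when IMPase is blocked and the TR-FRET signal falls; potency is read from the fitted curve at half-maximal effect; plate controls were basal vehicle for no effect and high inhibitor control for full effect; nearly all actives have a fitted effect of over 50% in size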
#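 Concentration–response in CHO-M1 cells, lithium-potentiated; 30 min at 37C. IP1 detected by competitive TR-FRET after 10 min lysis at RT. Hill-fitted AC50.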
# HTT cytoprotect = Huntington cell model cytoprotection by ATP luminescence | AID 1471 | Potency, µM (series often up to 56.4 µM), without a hit: cytoprotection (ATP increase), most hits filed as activators | 230,000 compounds, 0.14% hits | PC12 HTT-Q103 induced, cytoprotection, ATP luminescence, 40 h; also: potency is read from the fitted curve at half-maximal effect; % of control where 0% means no effect; nearly all actives have a fitted effect of over 45% in size
#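 Readout: ATPlite luminescence (ATP level). Model: stable PC12, inducible Htt exon1 Q103-GFP. Inducer: tebufenozide, 100 nM final. Compounds: dose series. No G418 in medium.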
# ALDH1A1 inh = blocks purified human ALDH1A1 activity | P00352 | Purified ALDH1A1, NADH fluorescence, propionaldehyde substrate | Potency, µM (series often up to 75.3 µM), for the others: at the highest dose activity, negative = inhibition, hits mostly inhibitors | 220,000 compounds, 7.3% hits | AID 1030; active = well fitted inhibition curve with a large enough effect, not every such curve was filed as active; inconclusive = small, poorly fitted or top-dose-only effect, or another doubt; inactive = no such curve, though single readings can be large or run the other way;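 also: potency is read from the fitted curve at half-maximal effect; plate controls were no enzyme wells and a reference inhibitor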
# * hit, by the source's call; ? = inconclusive; · = no result given; [ ] = dose if it differs, or a comment. Unless noted, calls follow the shape of the dose curve; as a rule, active = well fitted curve in the direction sought with a large enough effect; inconclusive = small, poorly fitted or top-dose-only effect, or another doubt; inactive = no such curve, though single readings can be large; an effect the other way counts as inactive or inconclusive.
SMILES,HPGD inh,IMPase cell inh,HTT aggregate,IMPase Li inh,HTT cytoprotect,ALDH1A1 inh
COc1ccc(C2CC(=O)c3ccccc3O2)cc1 (centres undefined),1%,·,-15%,7%,·,9%
CC1CCCN(C(=O)C2CCN(CCCc3ccccc3)CC2)C1 (centres undefined),-11%,-1,-5%,6%[38.3 µM],-2%,-9%
O=C(CSc1nc2ccc(Cl)cc2[nH]1)N1CCN(C(=O)c2ccco2)CC1,-2%,3,9%,-5%,5%[10 µM],22µM*
COc1ccccc1NC(=O)c1nnn(CC(=O)Nc2cccc(SC)c2)c1N,?,-9,13%,6.3µM*,-3%[10 µM],?
O=C(COc1ccc(/C=N/NS(=O)(=O)c2ccccc2)cc1)Nc1ccc(F)cc1,·,2,12%,·,-33%,-3%
CN1C(=O)C(O)(CC(=O)c2ccncc2)c2ccccc21 (centres undefined),2%,-3,-5%,37%[38.3 µM],4%,?
c1csc(CNc2ccnc(-c3ccc4c(c3)OCO4)n2)c1,·,·,·,33%,-285%,?
O=C(Oc1ccc2c(c1)OCO2)c1ccc(F)cc1Cl,?,6,-2%[9.22 µM],21%[38.3 µM],6%[10 µM],-11%
CC(NC(=S)Nc1ccc([N+](=O)[O-])cc1)c1ccncc1 (centres undefined),·,·,5%,6%,-6%[10 µM],20µM*
COc1cc2oc(=O)cc(-c3ccc(-c4sccc4C=O)cc3)c2c(OC)c1OC,-11%,·,·,20%,-37%,-7%
CCN(CC)c1ccc(/C=N/N2CCOCC2)cc1,-18%,23,-19%,10%,9%[10 µM],22µM*
COc1ccccc1-c1cc(-c2ccccc2)nc(SC(C(N)=O)c2ccccc2)c1C#N (centres undefined),?,?,11µM*,7.9µM*,-6%,?
CCOC(=O)c1sc(N(Cc2ccccc2)C(=O)CSc2nnc(C3CC3)n2N)nc1C,20µM*,5,?,3%[38.3 µM],-10%,-9%
COc1cc(/C=N/NC(=O)c2cccc([N+](=O)[O-])c2)cc(OC)c1O,·,·,-3%,8%,-33%,-5%
OCC(O)C(O)[C@H](O[C@H]1OC(CO)C(O)C(O)C1O)[C@H](O)CO (some centres undefined),-5%,·,·,6%,·,-4%
CCOC(=O)c1ccc(N=C2NC(=O)CS2)cc1,13µM*,-3,-4%,22%[38.3 µM],3%,?
COc1ccc(-c2ccc(SCC(=O)c3ccccc3)nn2)cc1OC,·,·,4%,4%,-22%,25µM*
CCc1cc2c(=O)n(CCC(C)C)c(=S)[nH]c2s1,·,·,?,0%,8%[10 µM],16µM*
Clc1ccc(N2CCN(c3ncnc4c3oc3ccccc34)CC2)cc1,?,-22,15%,10µM*,28%,?
CCOC(=O)c1c(NC(=O)CC2SC(N)=NC2=O)sc(C)c1C (centres undefined),·,·,23%[9.22 µM],4%,-34%[10 µM],0%
CCN(CC(=O)NCc1cccs1)c1ccc(S(=O)(=O)N2CCCC2)cn1,·,·,10%,7%,-54%,2.5µM*
Cc1ccc(C)c2c1[nH]c1ccccc12,-11%,-15,4%,25%[38.3 µM],34%,-6%
C=CCn1c(SCc2nc3sc(C(=O)O)c(C)c3c(=O)[nH]2)nnc1-c1ccccc1,·,·,0%,3%,1%[10 µM],?
O=C(O)[C@@H]1[C@@H]2C[C@H]3c4[nH]c5ccccc5c4CCN3C[C@@H]2CC[C@@H]1O,-26%,6[20.6 µM],0%[20.6 µM],8%,?,-3%[20.9 µM]
O=C(O)c1ccc(CSc2nc(-c3ccccc3)cc(C(F)(F)F)n2)cc1,-14%,·,23%,3%,37%[10 µM],8%
N=c1sccn1CC(=O)Nc1ccc(Cl)cc1[N+](=O)[O-],·,·,3%[9.22 µM],·,27%[10 µM],28µM*
O=C(Nc1nc(NC(=O)c2ccco2)n(-c2ccccc2)n1)c1ccccc1,-27%,3,?,14%[38.3 µM],4µM*,?
COC(=O)c1c(NC(=O)CC2NCCNC2=O)sc2c1CCCC2 (centres undefined),-2%,-9,5%,20%[38.3 µM],-18%,?

# Screening data as filed in PubChem BioAssay.
